Assay results reported in PubChem BioAssay (NCI).
The panel holds about 83,000 compounds, 20% with a hit somewhere; the sample as a whole holds those more often.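 A percent growth of 40 corresponds to 60% growth inhibition; 0 means no net growth; -100 means all cells died. Active threshold: below 10.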 Calls of active or inactive are those of the source.

Legend:
Experiment in all cases: NCI-60 one-dose screen, 48 h (100 = growth as untreated, 0 = no growth, -100 = all killed)
SK-MEL-2 melanoma = details: 10 µM unless noted
EKVX NSCLC = details: 10 µM unless noted
SN12C renal = details: 10 µM unless noted
UO-31 renal = details: 10 µM unless noted
TK-10 renal = details: 10 µM unless noted
ACHN renal = details: 10 µM unless noted
A498 renal = details: 10 µM
HL-60(TB) leukemia = details: 10 µM unless noted
CCRF-CEM leukemia = details: 10 µM unless noted
MOLT-4 leukemia = details: 10 µM unless noted
RPMI-8226 leukemia = details: 10 µM unless noted
OVCAR-8 ovarian = details: 10 µM unless noted
OVCAR-5 ovarian = details: 10 µM unless noted
OVCAR-4 ovarian = details: 10 µM unless noted
SK-OV-3 ovarian = details: 10 µM unless noted
IGROV1 ovarian = details: 10 µM unless noted
OVCAR-3 ovarian = details: 10 µM unless noted
HS 578T breast = details: 10 µM unless noted
SR leukemia = details: 10 µM unless noted

Measured: growth

COc1ccc2c(c1)c(-c1nc(-c3cn(C)c4ncccc34)cs1)cn2CCN1CCOCC1
active: UO-31 renal 3.02%
inactive: SK-MEL-2 melanoma 56% | EKVX NSCLC 61.1% | SN12C renal 34.3% | TK-10 renal 49.4% | ACHN renal 32.1% | A498 renal 76.1% | HL-60(TB) leukemia 31.3% | CCRF-CEM leukemia 31.1% | MOLT-4 leukemia 33.5% | RPMI-8226 leukemia 13.3% | OVCAR-8 ovarian 29.2% | OVCAR-5 ovarian 78.2% | OVCAR-4 ovarian 42% | SK-OV-3 ovarian 85.1% | IGROV1 ovarian 28.7% | OVCAR-3 ovarian 47.9% | HS 578T breast 31.4%

Cc1ccc(C(=O)NCCCOc2ccc(N3C(N)=NC(N)=NC3(C)C)cc2Cl)cc1S(=O)(=O)F
active: IGROV1 ovarian -28.2%
inactive: SK-MEL-2 melanoma 70.1% | EKVX NSCLC 79.3% | SN12C renal 35.2% | UO-31 renal 105% | TK-10 renal 103% | ACHN renal 110% | A498 renal 118% | HL-60(TB) leukemia 30.2% | CCRF-CEM leukemia 55.1% | MOLT-4 leukemia 119% | SR leukemia 21.4% | OVCAR-8 ovarian 77.2% | OVCAR-5 ovarian 51.6% | OVCAR-4 ovarian 111% | SK-OV-3 ovarian 101% | OVCAR-3 ovarian 121%

[Cl][Hg][c]1cc[c]([Hg][Cl])o1
active: UO-31 renal 3.18% | ACHN renal 3.3% | CCRF-CEM leukemia 4.4% | SR leukemia 6.25% | RPMI-8226 leukemia 1.23%
inactive: SK-MEL-2 melanoma 57.9% | EKVX NSCLC 20.5% | SN12C renal 34.9% | TK-10 renal 41.8% | A498 renal 109% | HL-60(TB) leukemia 22.5% | MOLT-4 leukemia 14.3% | OVCAR-8 ovarian 65.1% | OVCAR-5 ovarian 122% | OVCAR-4 ovarian 79.6% | SK-OV-3 ovarian 94.9% | IGROV1 ovarian 15.9% | HS 578T breast 55.4%

COc1ccc(C(=O)c2cc(OC)c(OC)c(OC)c2)cc1OC(C)=O
inactive: SK-MEL-2 melanoma 47.8% | EKVX NSCLC 68.7% | SN12C renal 29.5% | UO-31 renal 39.6% | TK-10 renal 74.8% | ACHN renal 36.7% | A498 renal 49.8% | MOLT-4 leukemia 13.9% | SR leukemia 11.9% | RPMI-8226 leukemia 20.4% | OVCAR-8 ovarian 15.6% | OVCAR-5 ovarian 57.9% | OVCAR-4 ovarian 57.7% | SK-OV-3 ovarian 24.2% | IGROV1 ovarian 25.6% | HS 578T breast 44.3%
active: HL-60(TB) leukemia -37.1% | OVCAR-3 ovarian 5.13%

COC(=O)[C@@H](C)C[C@H](Cc1ccccc1)NC(=O)c1csc([C@@H](C[C@H](C(C)C)N(C)C(=O)[C@H](C)NC(=O)[C@H]2CCCN2C)OC(C)=O)n1
inactive: SK-MEL-2 melanoma 43.8% | EKVX NSCLC 69.8% | SN12C renal 64.8% | UO-31 renal 71.8% | TK-10 renal 82.7% | ACHN renal 68.6% | CCRF-CEM leukemia 18.7% | MOLT-4 leukemia 42.6% | SR leukemia 14.1% | OVCAR-8 ovarian 58.3% | OVCAR-5 ovarian 110% | OVCAR-4 ovarian 88.9% | IGROV1 ovarian 58.1% | OVCAR-3 ovarian 17.9% | HS 578T breast 17.6%
active: HL-60(TB) leukemia -21.2% | RPMI-8226 leukemia 9.55%

CCCCCSC1C2C(=O)C(Br)=CC13CCNc1c(O)c4c5c(c13)=[N+]2CCC=5C=N4 (configuration not stated)
inactive: A498 renal 12.2%
active: SK-MEL-2 melanoma -54.8% | EKVX NSCLC -56.1% | SN12C renal -61.9% | UO-31 renal -66.9% | TK-10 renal -52.4% | ACHN renal -90.2% | HL-60(TB) leukemia -40.8% | MOLT-4 leukemia -45.5% | SR leukemia -14.1% | RPMI-8226 leukemia -17% | OVCAR-8 ovarian -30.2% | OVCAR-5 ovarian -55.2% | OVCAR-4 ovarian -88.6% | SK-OV-3 ovarian -2.42% | IGROV1 ovarian -64.6% | OVCAR-3 ovarian -79.5% | HS 578T breast 4.01%

CC1=C(CCCNS(C)(=O)=O)C2=C(C)C3(CC3)[C@@](C)(O)C(=O)C2=C1
inactive: CCRF-CEM leukemia 90.9% | MOLT-4 leukemia 90.2% | SR leukemia 92.8% | RPMI-8226 leukemia 97% | HS 578T breast 57.9%
active: SK-MEL-2 melanoma -44.7% | EKVX NSCLC 1.61% | SN12C renal 8.84% | UO-31 renal -32.6% | TK-10 renal -14.9% | ACHN renal -23.6% | A498 renal -43.2% | OVCAR-8 ovarian 6.9% | OVCAR-5 ovarian 2.82% | OVCAR-4 ovarian -12.1% | SK-OV-3 ovarian -18% | IGROV1 ovarian -2.43% | OVCAR-3 ovarian -12.7%

CCOP(=O)(Cc1ccc(C#N)cc1)OCC
inactive: SK-MEL-2 melanoma 92.3% | EKVX NSCLC 105% | SN12C renal 97% | UO-31 renal 99.2% | TK-10 renal 93.4% | ACHN renal 110% | A498 renal 98% | CCRF-CEM leukemia 99.3% | MOLT-4 leukemia 94.8% | SR leukemia 89% | RPMI-8226 leukemia 103% | OVCAR-8 ovarian 94.3% | OVCAR-5 ovarian 106% | OVCAR-4 ovarian 104% | SK-OV-3 ovarian 102% | IGROV1 ovarian 118% | OVCAR-3 ovarian 110% | HS 578T breast 105%
